Each molecule was assayed against Fibroblast growth factor 2 (Homo sapiens) (UniProt P09038) (assay: basic fibroblast growth factor binding to printed compounds – biochemical, small-molecule microarray, 635/667 nm fluorescence, primary screen (AID 1133)). Conditions: FGF2, fluorescence 635/667, higher = more signal.
Sequence of Fibroblast growth factor 2 (Homo sapiens) (P09038 whole entry, looked up): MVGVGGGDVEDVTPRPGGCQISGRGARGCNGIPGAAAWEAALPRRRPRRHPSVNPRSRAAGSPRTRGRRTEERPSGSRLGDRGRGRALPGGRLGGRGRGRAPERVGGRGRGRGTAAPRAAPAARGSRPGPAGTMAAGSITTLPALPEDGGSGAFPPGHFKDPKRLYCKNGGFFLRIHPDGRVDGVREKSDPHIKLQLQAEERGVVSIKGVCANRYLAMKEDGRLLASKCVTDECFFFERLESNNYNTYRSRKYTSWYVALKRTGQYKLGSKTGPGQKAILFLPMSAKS

Q: Which composite z-score does the source give for CC(=O)Nc1cc(Br)ccc1C(=O)O here?
A: -0.129

Q: How did the composite z-score turn out when Cc1ccccc1C(O)C1C=CC2C(=O)N(C)C(=O)C2N1N1CCCCC1 (stereo not given) was run?
A: 0.0201

Q: With [N-]=[N+]=NCc1ccccc1[C@@H]1OC(c2ccc(OCCCO)cc2)=N[C@]1(Cc1ccccc1)C(=O)N1CCCCC1 as the molecule, how does the composite z-score read?
A: 1.55

Q: COCC(=C=CC[C@H](O)c1ccc(OCCO)cc1)C[C@H](O)c1cc(Cl)cc(Cl)c1O was tested. Which composite z-score did it give?
A: 1.4

Q: COC(=O)[C@@]1(Cc2ccc(OC)cc2)[C@H]2c3cc(C(=O)N4CCCC4)n(Cc4ccccn4)c3C[C@H]2CN1C(=O)c1ccccc1 was tested. Which composite z-score did it give?
A: -0.332

Q: With COc1ccc([Si](C)(C)[C@@H]2[C@@H](CCn3cc([C@H](O)c4ccccc4)nn3)O[C@]3(C(=O)N(Cc4ccc(N5C(=O)c6cccc7cccc5c67)cc4)c4ccccc43)[C@H]2C)cc1 as the molecule, how does the composite z-score read?
A: -0.513

Q: O=C1O[C@@H](c2ccccc2)[C@@H](c2ccccc2)N2[C@@H](c3ccc(O)cc3)[C@]3(C(=O)Nc4ccc(C#CC5(O)CCCCCC5)cc43)[C@@H](C(=O)N3CCCCCCC3)[C@H]12 was tested. Which composite z-score did it give?
A: 1.62

Q: Which composite z-score does the source give for O=C1[C@]2(CO)C=C(Br)[C@@H](C[C@@H]2c2ccccc2)[C@@]12CO2 here?
A: 0.118

Q: COCCOC(=O)N1C(=O)[C@@]2(c3cc(C#CCCO)ccc31)[C@H](c1ccccc1OCCO)N1[C@H](c3ccccc3)[C@H](c3ccccc3)OC(=O)[C@H]1[C@@H]2C(=O)N1CCN(c2ncccn2)CC1 was tested. Which composite z-score did it give?
A: 0.819

Q: With CC=CC(O)C1C=CC2C(=O)N(c3ccccc3)C(=O)C2N1Nc1ccc(C(C)C)cc1 (stereo not given) as the molecule, how does the composite z-score read?
A: 0.133

Q: CC(c1ccccc1)C(O)C1C=CC2C(=O)NC(=O)C2N1Nc1ccccn1 (stereo not given) was tested. Which composite z-score did it give?
A: 0.458

Q: Which composite z-score does the source give for C=CCC(OC(C)=O)[C@@H]1[C@@H](N(Cc2ccc(-c3cccc(C(F)(F)F)c3)o2)C(=O)c2ccc(C)cc2)c2cc(OCCCO)ccc2N1C(=O)c1ccc(-c2ccccc2)cc1 (stereo not given in full) here?
A: 0.0875

Q: For COc1ccc([Si](C)(C)[C@@H]2[C@@H](CC(=O)N3CCC[C@H]3CO)O[C@]3(C(=O)N(C)c4c(Br)cc(C)cc43)[C@H]2C)cc1, which composite z-score is on record?
A: 0.987

Q: With O=C1O[C@H](c2ccccc2)[C@H](c2ccccc2)N2[C@H]1[C@@H](C(=O)O)[C@]1(C(=O)Nc3ccc(C#CC4=CCCCC4)cc31)[C@H]2c1ccc(OCCO)cc1 as the molecule, how does the composite z-score read?
A: 0.919

Q: How did the composite z-score turn out when CCCNC(=O)[C@@]1(c2ccc([N+](=O)[O-])cc2)CC(=O)N(CC23CC4CC(CC(C4)C2)C3)[C@@H]1c1ccc(CO)cc1 was run?
A: 1.23

Q: CC(C)C[C@@H]1NC(=O)[C@H]2C[C@@H](C(=O)NCCCCCCNC(=O)CS)[C@@H](c3cccc(OCCO)c3)N2C1=O was tested. Which composite z-score did it give?
A: 1.64

Q: Which composite z-score does the source give for Cc1cc(C)c(C(O)C2C=CC3C(=O)N(C)C(=O)C3N2Nc2ccccc2)c(C)c1 (stereo not given) here?
A: -0.0568

Q: For O=C1OCCC=C[C@H]2OC34C=CCN(Cc5ccccc5)C(=O)[C@H]3N(CCCO)C(=O)[C@@H]4C12 (stereo not given in full), which composite z-score is on record?
A: -0.349

Q: For COCCOC(=O)N1C(=O)[C@@]2(c3cc(C#CCC(C(=O)OC)C(=O)OC)ccc31)[C@H](c1ccc(O)cc1)N1[C@H](c3ccccc3)[C@H](c3ccccc3)OC(=O)[C@H]1[C@@H]2C(N)=O, which composite z-score is on record?
A: 1.33

Q: With COCCOC(=O)N1C(=O)[C@@]2(c3cc(C#CCC(C(=O)OC)C(=O)OC)ccc31)[C@H](c1ccccc1OCCO)N1[C@H](c3ccccc3)[C@H](c3ccccc3)OC(=O)[C@H]1[C@@H]2C(N)=O as the molecule, how does the composite z-score read?
A: 1.29

Q: For C=CCNC(=O)[C@H]1[C@@H]2C(=O)O[C@@H](c3ccccc3)[C@@H](c3ccccc3)N2[C@@H](c2ccc(O)cc2)[C@]12C(=O)N(C(=O)OCCOC)c1ccc(C#CCCO)cc12, which composite z-score is on record?
A: 0.748

Q: Which composite z-score does the source give for CC(C)CNC(=O)[C@@H]1c2ccccc2C(=O)N(Cc2cc(C(F)(F)F)cc(C(F)(F)F)c2)[C@H]1c1ccc(CO)cc1 here?
A: -0.124

Q: How did the composite z-score turn out when O=C(CS)NCCCCCCNC(=O)[C@@H]1C[C@@H]2C(=O)N3CCC[C@H]3C(=O)N2[C@@H]1c1ccc(O)cc1 was run?
A: 1.13

Q: How did the composite z-score turn out when CCCCCCc1nc(CCCc2cc3c(c(CCCCCC)n2)[Si](C(C)C)(C(C)C)OC3)cc2c1[Si](C(C)C)(C(C)C)OC2 was run?
A: -0.13

Q: How did the composite z-score turn out when O=C1O[C@H](c2ccccc2)[C@H](c2ccccc2)N2[C@H]1[C@@H](C(=O)NC[C@H](O)c1ccccc1)[C@]1(C(=O)Nc3ccc(C#CCCO)cc31)[C@H]2c1ccc(O)cc1 was run?
A: -0.702

Q: With C=C[C@@H](COC(C)=O)N(Cc1ccccc1[N+](=O)[O-])S(=O)(=O)c1ccc(Br)cc1 as the molecule, how does the composite z-score read?
A: 1.51

Q: With O=C1N(CCS(=O)(=O)c2ccccc2)Cc2ccccc2C[C@]12N=C(c1ccc(OCCCO)cc1)O[C@@H]2c1ccccc1 as the molecule, how does the composite z-score read?
A: 1.91

Q: For CCOC(=O)C1=C[C@@H](CC)N(S(=O)(=O)c2ccc(C)cc2)[C@H]1c1ccccc1, which composite z-score is on record?
A: 0.261

Q: How did the composite z-score turn out when Cc1ccc(S[C@]2(C(=O)NCc3ccccc3)CC(=O)N(Cc3ccccc3)[C@@H]2c2ccc(CO)cc2)cc1 was run?
A: -0.524

Q: CC(C)c1ccc(NN2C(C(O)c3ccc(N(C)C)cc3)C=CC3C(=O)N(c4ccccc4)C(=O)C32)cc1 (stereo not given) was tested. Which composite z-score did it give?
A: -0.321

Q: With CS(=O)(=O)CCOC(=O)C1=CC(c2ccc(CO)cc2)=CC(C2CC2)N(Cc2cc3c(cc2Br)OCO3)C=C1C(=O)OCCS(C)(=O)=O (stereo not given) as the molecule, how does the composite z-score read?
A: 0.763

Q: How did the composite z-score turn out when O=C1O[C@@H](c2ccccc2)[C@@H](c2ccccc2)N2[C@@H](c3ccc(OCCO)cc3)[C@]3(C(=O)Nc4ccccc43)[C@@H](C(=O)Nc3nc4ccccc4s3)[C@H]12 was run?
A: 0.79

Q: With CN(C)CCCCNC(=O)[C@H]1C[C@H]2C(=O)N[C@@H](Cc3ccccc3)C(=O)N2[C@H]1c1ccc(O)cc1 as the molecule, how does the composite z-score read?
A: 1.64

Q: How did the composite z-score turn out when C=CCC(OC(C)=O)[C@@H]1[C@@H](N(Cc2ccc(-c3ccccc3)cc2)C(=O)Cc2ccc(F)cc2)c2cc(OCCCO)ccc2N1C(=O)c1ccc2ccccc2n1 (stereo not given in full) was run?
A: 0.253

Q: For COC(=O)[C@@]1(Cc2ccccc2N=[N+]=[N-])COC(c2ccc(OCCCO)cc2)=N1, which composite z-score is on record?
A: 0.3

Source: PubChem BioAssay
